Hits are enriched below; roughly 6.7% of the tested compounds scored in any of these assays.
PINK1 modulator = modulators of PINK1 expression. Potency, µM (doses to about 76.6 µM), without a hit: top-dose activation (PINK1 increase), usual class: activators. 0.2% of 410,000 active. PINK1 immunofluorescence, high-content cytometry, 24 h; active means well fitted activation curve with a large enough effect; inconclusive means small, poorly fitted or top-dose-only effect; cell line not stated here; further: % of control where 0% means no effect; nearly all actives have a fitted effect of over 65% in size
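Compound titrations (5 concentrations, 24 h) on a stable cell line; DMSO and CCCP controls. Endpoint: fixed-cell PINK1 immunofluorescence with mitochondrial, cell and nuclear markers, scanned by microplate cytometer.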
SW480 rereplic = DNA re-replication induction in SW480 cells; 1.8% of 340,000 active; SW480 DNA re-replication, Hoechst DNA content imaging, 48 h; Potency, µM (top dose mostly 46.1 µM), without a hit: at the top dose re-replication activation, usual class: activators; further: % of control where 0% means no effect; nearly all actives have a fitted effect of over 55% in size
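Image-based DNA-content assay: after two days of treatment, nuclei were labelled with the DNA dye Hoechst and imaged, and hits were compounds raising the count of nuclei showing high fluorescence intensity.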
MCF10A rereplic = inducers of DNA re-replication in MCF 10A breast cells; MCF 10A DNA re-replication, Hoechst nuclear intensity, 48 h; Potency, µM (top dose mostly 46.1 µM), without a hit: at the highest dose activity, positive = re-replication, usual class: activators; 2.9% of 350,000 active; AID 624296; further: % of control where 0% means no effect; nearly all actives have a fitted effect of over 50% in size
KB-V1 cytotox = KB-V1 MDR subline cytotoxicity; KB-V1 MDR cells viability, CellTiter-Glo, 72 h; Potency, µM (top dose mostly 46.1 µM), usual class: cytotoxic; 3.4% of 400,000 active; further: on the % scale 0 is the no-effect control and ±100 the full control effect; nearly all actives have a fitted effect of over 60% in size
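Cytotoxicity via CellTiter-Glo luminescence after 72 h compound exposure at 37 degrees C. Cells: drug-selected KB-V1 line, DMEM phenol-red free plus 10% FBS. Compounds tested at multiple concentrations; normalized data fitted to concentration-effect curves.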
KB-3-1 tox = KB-3-1 parental cell cytotoxicity; Potency, µM (series often up to 46.1 µM), hits mostly cytotoxic; KB-3-1 viability, CellTiter-Glo ATP luminescence, 72 h; 1.4% of 400,000 active; AID 1347075; further: on the % scale 0 is the no-effect control and ±100 the full control effect; nearly all actives have a fitted effect of over 60% in size
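Cytotoxicity measured as CellTiter-Glo luminescence after 72 h at 37 C. Compound titrations were pinned onto drug-naive KB-3-1 parental adenocarcinoma cells grown in DMEM with 10% FBS, and normalized data fitted to concentration-response curves.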
Starred values were filed as active, the others as inactive; i = inactive; ? = inconclusive; nt = no result given; ! = not confirmed by another sample; [ ] = another dose, or the depositor's remark. Unless noted, the call rests on the fitted dose curve; in most records, active means well fitted curve in the direction sought with a large enough effect; inconclusive means small, poorly fitted or top-dose-only effect, or another doubt; inactive means no such curve, though single readings can be large; an effect the other way counts as inactive or inconclusive. Potency means the concentration at half of the fitted maximal effect.

SMILES	PINK1 modulator	SW480 rereplic	MCF10A rereplic	KB-V1 cytotox	KB-3-1 tox
COc1cccc(CN2CC(C(=O)NC3CCC3)CCC2=O)c1 (configuration not stated)	1%	7%	-8%	i	i
Cc1ccc(C(=O)c2oc3ccccc3c2NC(=O)c2cc(=O)c3cc(C)ccc3o2)cc1	1%	nt	nt	i	?
Cc1nn(-c2ccccc2)c2sc(C(=O)N(CC(=O)NC(C)(C)C)Cc3ccco3)cc12	4%	1%	18µM*	?	?
O=S(=O)(Nc1ccccc1N1CCCCC1)c1ccc(Cl)s1	-2%	-1%	3%	i	13µM*
COc1ccccc1-c1cn[nH]c1-c1ccc(OCc2ccccc2)cc1O	3%	?	23µM*	i	?
CCCCCCCn1c2c(c(=N)c3c1CCC3)CCCC2	11µM*	0%	?	?	0.58µM*
COc1ccc(NC(=O)Nc2ccc3c(c2)C(=O)N([C@H](C)CO)C[C@H](C)[C@@H](CN(C)C(=O)Nc2ccc(OC)cc2)O3)cc1	-1%	-5%	?	?	i
COc1ccc(CN2CCC3CC2c2cc(Cl)ccc23)cc1 (configuration not stated)	11%	-4%[9.22 µM]	?	i	?
O=C(C[n+]1ccc2ccccc2c1)c1ccc(NC(=O)c2ccccc2)cc1	0%	-4%	2%	i	21µM*
Cc1nc(-c2cc(C#N)c(=O)[nH]c2C)cs1	-1%	-6%	-2%	4.6µM*	?
CCCN1CCN(CCCNC(=O)c2ccc3c(c2)sc2nc(-c4ccc(OCC)cc4)cn23)CC1	-3%	nt	nt	?	18µM*
COc1ccc(/C=C/C(=O)Nc2cc(C)nn2-c2nc3ccccc3[nH]2)cc1	9%	18µM*	?	16µM*	?
O=C(NC(=O)c1ccccc1O)c1ccc(C(F)(F)F)cc1	32µM*	?	28%	i	i
CCOC(=O)c1cc2c(=O)n3cccc(C)c3nc2n(CC2CCCO2)c1=NC(C)=O (configuration not stated)	1%	-3%	?	i	?
O=C1c2c(-c3ccc(Br)cc3)noc2CCN1Cc1cn(-c2ccc(Cl)cc2)nn1	nt	nt	nt	18µM*	21µM*
O=C(NCC1CCCCC1)C1CCCN(C(=O)NC2CCCCC2)C1 (configuration not stated)	-5%	0%	7%	4.1µM*	?
Cc1cc(=O)[nH]c(SCCc2ccccc2)n1	-1%	-3%	-3%	12µM*	16µM*
O=C(NCCc1ccccn1)C1CC12CCN(C(=O)c1ccc(F)cc1Cl)CC2 (configuration not stated)	-1%	nt	nt	nt	nt
Cc1ccn2c(Nc3ccccc3C)c(-c3ccncc3)nc2c1	1%	?	0%	23µM*!	i
O=C(Nc1ccc(S(=O)(=O)Nc2nccs2)cc1)c1ccccc1OC(F)F	-1%	-4%	-1%	i	i
COc1ccc(-c2csc(NC(=O)c3cc(C)on3)c2C#N)cc1OC	24%[38.3 µM]	3%	?	16µM*	i
COc1ccc(C(=O)NC(c2ccc(OC)c(OC)c2)c2cc(Cl)c3cccnc3c2O)cc1 (configuration not stated)	2%	nt	nt	i	i
CNC[C@H]1Oc2ccc(NC(=O)Cc3cn(C)c4ccccc34)cc2CC(=O)N([C@@H](C)CO)C[C@H]1C	2%	-3%	10%	i	i
N#Cc1ccccc1S(=O)(=O)N1CCN(C(=O)C2CCCC2)CC1	-1%	4%	-2%	i	i
Cc1cccc(N2CCN(C(=O)Cn3ncc4c5ccccc5n(C)c4c3=O)CC2)c1C	10%	nt	nt	i	i
SMILES	PINK1 modulator	SW480 rereplic	MCF10A rereplic	KB-V1 cytotox	KB-3-1 tox
O=[N+]([O-])c1ccccc1C=NNC(=S)NN=Cc1ccccc1[N+](=O)[O-]	6%	21µM*	18µM*	?	?
COC(=O)C1=CN(Cc2ccc(F)cc2)C=C(C(=O)OC)C1c1cc(OC)c(OC)c(OC)c1	5%	23%	2%	i	i
Cc1cc(N)n2nc(C)c(-c3ccc(Cl)cc3)c2n1	0%	13%	23%	?	i
O=C(c1ccccc1)c1ccc(-c2ccc(O)cc2)cc1	6%	16µM*	23µM*	?	?
O=C1NC(=Nc2cccnc2)S/C1=C/c1ccc(F)cc1	7%	?	7.3µM*	?	?
CCCCn1c(O)c2n(c1=O)Cc1ccccc1N=C2c1ccccc1	0%	nt	nt	i	i
Nc1ccc2c(c1)COc1ccccc1O2	9%[38.3 µM]	-3%	3%	18µM*	i
COc1cc(CNCc2ccccn2)ccc1OCC(=O)NC1CCCCC1	0%	-67%	0%	21µM*	i
COc1cc2c(cc1OC)C(c1cc(C)ccc1C)CC(=O)N2 (configuration not stated)	4%	0%	0.65µM*	?	i
Cc1cc(-n2c(C)cc(C(=O)CSc3nnnn3-c3ccc(Cl)cc3)c2C)no1	nt	-13%	6.5µM*	i	i
COCCNC(=O)/C(C#N)=C/c1ccc(O)c([N+](=O)[O-])c1	0%	-5%	-3%	i	i
COc1ccc(C(C)(C)C)cc1NC(=O)c1[nH]c(C)c(C(C)=O)c1C	7%	?	18µM*	?	?
O=C(NC1=NCCS1)c1cccc(N2C(=O)c3ccccc3C2=O)c1	1%	-40%	6.5µM*	?	i
Cc1c(C(=O)NC2CC(C)(C)NC(C)(C)C2)oc2c(Cl)cccc12	-1%	nt	nt	i	i
CC(C)c1nnc(NC(=O)C2CCN(C(=O)C(C)(C)C)CC2)s1	1%	nt	nt	i	i
CCC[N+](C)(C)c1ccc(/C=C/c2ccnc3ccccc23)cc1	3.2µM*	nt	nt	?	1.6µM*
Brc1ccc[n+](CCC2CCCCC2)c1	1%	nt	nt	?	?
Cc1cc(Cl)ccc1OCC(=O)N1CCCCC1	0%	-14%	-11%	i	i
CCOC(=O)N1CCN(Cc2ccccc2Cl)CC1	1%[38.3 µM]	-6%	-2%	i	i
N#CCC(=O)N/N=C/c1ccc(N2N=C(c3ccccc3)CC2c2ccccc2)cc1 (configuration not stated)	27%	?	8%	i	?
CCCn1c(SCC(=O)Nc2nnc(-c3ccccc3)s2)nnc1-c1ccccn1	0%	0%	18µM*	i	i
CC(C)Nc1nc(NC(C)C)nc(Oc2ccc(=O)n(C)n2)n1	3%	-2%	1%	i	i
CCOC(=O)CSc1snnc1C	27%[38.3 µM]	-12%	-3%	i	i
COc1ccc(-c2nc3ccccn3c2NC2CCCCC2)cc1SC1CCCCC1	?	?	12µM*	i	?

From PubChem BioAssay
